High-throughput results: PubChem, National Center for Advancing Translational Sciences (NCATS)
KDM5B inh = KDM5B demethylase inhibition | 220,000 tested, 2.6% active | Potency, µM (top dose mostly 57.7 µM), most hits filed as inhibitors | KDM5B demethylase, FDH-coupled NADH fluorescence (FDH is formaldehyde dehydrogenase); active = well fitted inhibition curve with a large enough effect; also: nearly all actives have a fitted effect of over 70% in size
Target sequence (Q9UGL1 whole entry, looked up): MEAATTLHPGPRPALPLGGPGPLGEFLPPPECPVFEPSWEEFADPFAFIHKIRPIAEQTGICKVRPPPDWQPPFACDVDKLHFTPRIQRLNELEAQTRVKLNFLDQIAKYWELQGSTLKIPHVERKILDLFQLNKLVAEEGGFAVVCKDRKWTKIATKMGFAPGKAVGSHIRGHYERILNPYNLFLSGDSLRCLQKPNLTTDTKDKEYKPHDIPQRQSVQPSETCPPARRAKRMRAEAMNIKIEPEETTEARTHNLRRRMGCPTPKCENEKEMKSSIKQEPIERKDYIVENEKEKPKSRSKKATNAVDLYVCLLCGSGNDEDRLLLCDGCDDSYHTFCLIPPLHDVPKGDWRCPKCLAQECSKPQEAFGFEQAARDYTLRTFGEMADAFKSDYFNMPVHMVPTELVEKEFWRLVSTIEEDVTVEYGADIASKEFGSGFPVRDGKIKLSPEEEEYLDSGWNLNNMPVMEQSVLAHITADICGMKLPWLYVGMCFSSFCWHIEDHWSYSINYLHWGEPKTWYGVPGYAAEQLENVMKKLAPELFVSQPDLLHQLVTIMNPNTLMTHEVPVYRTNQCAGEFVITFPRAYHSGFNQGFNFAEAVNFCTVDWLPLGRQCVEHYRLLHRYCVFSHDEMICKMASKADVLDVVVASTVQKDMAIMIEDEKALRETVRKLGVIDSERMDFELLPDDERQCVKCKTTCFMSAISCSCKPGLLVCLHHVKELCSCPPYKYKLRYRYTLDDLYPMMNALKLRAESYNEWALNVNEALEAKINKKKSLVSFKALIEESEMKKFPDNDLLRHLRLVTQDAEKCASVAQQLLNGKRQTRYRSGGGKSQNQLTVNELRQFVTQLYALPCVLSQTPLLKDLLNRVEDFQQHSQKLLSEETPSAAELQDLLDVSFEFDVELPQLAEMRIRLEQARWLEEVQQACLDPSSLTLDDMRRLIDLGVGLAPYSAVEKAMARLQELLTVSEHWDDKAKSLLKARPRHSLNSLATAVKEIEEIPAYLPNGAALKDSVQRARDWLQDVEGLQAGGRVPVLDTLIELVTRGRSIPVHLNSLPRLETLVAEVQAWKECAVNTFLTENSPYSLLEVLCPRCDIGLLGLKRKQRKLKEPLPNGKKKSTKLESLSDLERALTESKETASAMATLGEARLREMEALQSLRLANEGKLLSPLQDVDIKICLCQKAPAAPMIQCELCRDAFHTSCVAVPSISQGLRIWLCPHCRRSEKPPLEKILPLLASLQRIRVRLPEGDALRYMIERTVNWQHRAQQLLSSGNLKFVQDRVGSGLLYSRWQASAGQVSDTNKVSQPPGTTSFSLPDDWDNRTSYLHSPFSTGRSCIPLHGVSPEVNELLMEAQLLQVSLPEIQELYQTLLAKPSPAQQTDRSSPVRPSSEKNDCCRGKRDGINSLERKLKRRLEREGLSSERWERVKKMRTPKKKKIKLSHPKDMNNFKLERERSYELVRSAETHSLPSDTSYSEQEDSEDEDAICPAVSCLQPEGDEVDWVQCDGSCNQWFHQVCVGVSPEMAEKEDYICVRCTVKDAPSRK
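Measured: NADH fluorescence change, 30 min, RT. System: KDM5BΔAP 200 nM final, H3K4me3 peptide, α-KG, Fe(II), ascorbate, NAD⁺ plus FDH, pH 7.5 HEPES. Compounds: titrated, 10 min pre-incubation with enzyme.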
A number is an active result; 0 = inactive. This excerpt belongs to a sample that is enriched for hits.

SMILES	KDM5B inh
COCCN1CCC(N2CCN(C(=O)CCCc3ccccc3)CC2)C1=O (centres undefined)	0
COc1nc2cc(C)ccc2cc1-c1noc(-c2cccs2)n1	0
Cc1csc(NC(=O)c2nc3c(o2)CCN(Cc2ccccc2F)CC3)n1	0
Cc1ccccc1Nc1nc(N)nc(COc2ccccc2C(=O)NCc2ccccc2)n1	0
COCC1CN(C)CC12CCN(S(=O)(=O)c1cc(F)cc(F)c1)CC2 (centres undefined)	0
CN(C(=O)CSc1nnc(Nc2ccccc2F)s1)c1ccccc1	0
Cc1ccc(-c2ccc3nnc(CNC(=O)c4ccc(N(C)C)cc4)n3n2)cc1C	0
Cc1cccc(-c2cnc3[nH]cc(CC(N)=O)c3c2)c1	31.6µM
COC(=O)c1ccc(COC(=O)C23CC4CC(CC(O)(C4)C2)C3)cc1	0
O=C(NCc1ccccc1F)c1cc(Br)cn2ccnc12	22.4µM
CCOc1ccc(-c2nc(C3CC(=O)N(c4ccc(OC)cc4)C3)no2)cc1 (centres undefined)	0
CN(C)Cc1nnc(C2CC(NC(=O)c3cc(-c4cccn4C)n[nH]3)C2)n1C (centres undefined)	0
O=C(c1ccc(C(F)(F)F)cc1)N1CCCC2(C1)C(=NC1CCCC1)NC(=O)N2c1cc(F)cc(F)c1 (centres undefined)	0
CN(C)C(=O)c1ccc(OC2CCN(C(=O)c3ccoc3)CC2)nc1	0
O=C(Nc1ccc(CN2CCOCC2)cc1)Nc1ccc2c(c1)OCCO2	0
O=C(NCc1nnc2ccc(-c3ccccc3)nn12)c1ccoc1	31.6µM
CC(C)c1ccc(S(=O)(=O)N(C)CC2CCOCC2)cc1	0
CCc1noc(-c2ccn3c(CNC(=O)c4ccccn4)nnc3c2)n1	0
Cc1cc(-c2cc(-c3cccs3)nc3c(C)noc23)ccn1	28µM
CN(Cc1ccccc1)C(=O)NC1CCCC(C(F)(F)F)C1 (centres undefined)	0
c1cn(-c2ccc(-c3nc(C4CCOC4)no3)cc2)cn1 (centres undefined)	0
O=C(NCC1(N2CCOCC2)CCCCC1)c1nn(-c2ccccc2)c(=O)c2ccccc12	0
O=C(Nc1ccccc1)O[C@@H]1CO[C@H]2[C@@H]1OC[C@@H]2NC(=S)Nc1ccccc1	0
CC(=O)N1CCN(C(=O)c2c[nH]c3ncccc23)CC1	0
C=CCN(Cc1cccc(OCC(N)=O)c1)Cc1ccccc1C	0
SMILES	KDM5B inh
CCOc1ccc(-c2cc3c(=O)n(CC(=O)NCc4ccc(F)cc4)ccn3n2)cc1	0
COc1ccc(OC)c(C(=O)c2oc3cc(NC(=O)C4CC4)ccc3c2C)c1	0
O=C(NCCN1CCOCC1)c1nn2c(C(F)(F)F)cc(-c3ccccc3)nc2c1Br	0
CCc1nc(CC)n2ccn(Cc3ccc(C#N)cc3)c(=O)c12	0
O[C@H]1[C@H](NCC2CCCCC2)[C@H]2CO[C@H](O2)[C@@H]1N1CCC(Cc2ccccc2)CC1	0
O=C(NCC(=O)N1CCN(CC(=O)N2CCOCC2)CC1)c1ccc(N2CCCC2=O)cc1	0
N#Cc1ccc(CN2CCC3(COc4ccccc4C(=O)N3)C2)cc1 (centres undefined)	39.8µM
c1ccc(Cn2ccnc2C2CCN(c3ncnc4ccsc34)CC2)nc1	0
Cc1ccc(CN2CCC3(CC2)COc2ccccc2CN3)cc1	0
Cn1c(C(=O)NCCc2ccccn2)nc2nc(-c3ccccc3)c(Cl)cc21	35.5µM
Cc1ccc(O)c(NC(=O)c2cc(-c3ccccn3)nc3ccccc23)c1	0
CN1CCCN(C(=O)c2cccs2)c2ccccc21	0
O=C(NCCOc1ccccc1)c1nc2c(o1)CCN(Cc1ccsc1)CC2	0
N#CCOc1ccc(NC(=O)c2n[nH]c(=O)c3ccccc23)cc1	0
CN(C)c1ccc(C=Nc2ccc(I)cc2)cc1	0
Cc1c(C(=O)NCCc2ccc(Cl)cc2)cccc1-n1cnc2cccnc21	0
O=C(c1cccnc1)N1CCN(c2nnc3ccc(Cl)cn23)CC1	16µM
CCCNC(=O)[C@@H]1Cc2c[nH]c3cccc(c23)[C@H](CC(C)C)N1	0
COC(=O)c1cc(C(=O)OC)cc(-c2ccc(C=O)o2)c1	0
Cc1cn2nc(C(=O)NCCc3ccccc3)cc2c(=O)[nH]1	0
NC(=O)Cc1c[nH]c2ncc(-c3ccc(F)cc3)cc12	35.5µM
O=S(=O)(NCC1(c2ccccc2)CC1)c1ccccc1F	0
O=C(O)C(c1c[nH]c2ccc(Cl)cc12)N1CCN(c2ncc(Br)cn2)CC1 (centres undefined)	0
CCCn1cc(-c2ccnc(NC3CCN(Cc4cccnc4)CC3)n2)c(C)n1	32µM
O=C(Cn1cnc2ccc(Br)cc2c1=O)N1CCCC1c1ccc2c(c1)OCCO2 (centres undefined)	0
SMILES	KDM5B inh
O=C(c1ccc(Cl)c(S(=O)(=O)N2CCOCC2)c1)N1CCOCC1	0
COc1ccccc1C(=O)N1CCn2c(nn(-c3cccc(Cl)c3)c2=O)C1	0
Cc1cc(=O)n(CC(=O)Nc2ccccc2C)c(N2CCc3ccccc3C2)n1	0
CCCC(C)N(C)CC(=O)N1CCN(c2oc(C)nc2C#N)CC1 (centres undefined)	0
Cc1cn2nnc(C(=O)N3CCC(C(=O)NCc4ccccc4)CC3)c2c(=O)[nH]1	0
Cc1csc2nc(CSc3ccccc3NC(=O)COc3ccccc3Cl)cc(=O)n12	0
COC(=O)Cn1c(=O)n(CCc2ccccc2)c(=O)c2sc3c(c21)COC(C)(C)C3	0
O=C(NCc1ccc2c(c1)OCCO2)N1CCN(S(=O)(=O)c2ccccc2)CC1	0
Cc1oc(C(O)c2ccccc2)nc1C(=O)Nc1ccc2[nH]ccc2c1 (centres undefined)	0
CCOC(=O)COc1ccc(Br)cc1/C=C1\NC(=O)NC1=O	0
CCOC(=O)c1ccc(NC(=O)C2CC(=O)N(c3n[nH]c4ccccc34)C2)cc1 (centres undefined)	28.2µM
Cc1noc2c(N3CCN(C)CC3c3ccccc3)cc(-c3cccnc3)nc12 (centres undefined)	0
CC(=O)Nc1ccccc1-c1c(C)nn2c1N(Cc1ccccc1)CCC2	0
O=C(CCc1ncc(-c2ccc(F)cc2)o1)N1CCN(c2ccccc2Cl)CC1	0
O=C(NCc1nnc2ccc(-c3ccccc3)nn12)c1ccc(F)cc1	31.6µM
O=S(=O)(Nc1nc2ccccc2nc1NC1CC1)c1ccc2c(c1)OCCO2	0
COc1ccc(NC(=O)c2cc(NC(=O)C(C)C)cc3nc(C)ccc23)cc1	0
Cc1ccc(CNC(=O)c2cc3c(N(C)Cc4ccccc4)nc(C)cn3n2)cc1	28µM
CC(C)NC(=O)c1cc(Br)c(Br)s1	0
COc1ccc(CNc2ncncc2-c2nc(-c3ccccc3)no2)cc1	0
Cn1c(C(=O)NCCN2CCOCC2)nc2nc(-c3ccccc3)c(Cl)cc21	35.5µM
CCCc1nnc(NC(=O)NCC(O)c2ccc(F)cc2)s1 (centres undefined)	0
CC1=C(c2ccc(C)c(C)c2)S(=O)(=O)NC1=NCC(=O)NCc1ccccc1C	0
CCOC(=O)Cc1ccc(NC(=O)Nc2nnc(N3CCCC(C)C3)s2)cc1 (centres undefined)	0
O=C1NC2(CCN(Cc3ccc(OC(F)(F)F)cc3)C2)COc2ccccc21 (centres undefined)	22.4µM
Cc1cccc(-c2nc3cnccn3c2NCCC(=O)NCc2ccc3c(c2)OCO3)c1	28µM
CCOc1ccccc1NC(=O)Cc1nn(C)c(=O)c2ccccc12	0
N#Cc1ccc(Cn2c(CN3CCOCC3)nc3scc(-c4cccs4)c3c2=O)cc1	0
CCN(CC)CC1CCN(C(=O)c2cccc(C#N)c2)CC1	0
